Read-out in assay [1]: Urokinase-type plasminogen activator receptor (uPAR), PLAUR (gene 5329)
The assay can be described thus: BSK_BE3C_uPAR: BioMAP Diversity Plus: BE3C Assay for Urokinase-type plasminogen activator receptor (uPAR) Biomarker Activity (AID 2283039).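 As to outcome: uPAR protein level measured by ELISA on the cells; cells exposed to compound for one day before measurement.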 Conditions: primary human bronchial epithelial cells; actives raise or lower the signal. In outline: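 ELISA readout of uPAR on human lung primary bronchial epithelial cells, 24 h post-dosing. Bidirectional curve fit relative to DMSO vehicle baseline; gain or loss of signal both scored.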

Read-out in assay [2]: Interleukin-6 (IL6), IL6 (gene 3569)
Kind of assay: BSK_CASM3C_IL6: BioMAP Diversity Plus: CASM3C Assay for Interleukin-6 (IL6) Biomarker Activity for (AID 2283040). Conditions: primary human coronary artery smooth muscle cells; actives raise or lower the signal.

Read-out in assay [3]: Tissue plasminogen activator (tPA), PLAT (gene 5327)
Kind of assay: BSK_BE3C_tPA: BioMAP Diversity Plus: BE3C Assay for Tissue plasminogen activator (tPA) Biomarker Activity (AID 2283041).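 Also: tPA level quantified by ELISA one day after compound addition.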 Conditions: primary human bronchial epithelial cells; actives raise or lower the signal. In outline: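 ELISA read-out of tPA on human primary bronchial epithelial cells, 24 h post-dosing; bidirectional fit vs DMSO negative control/baseline.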

Read-out in assay [4]: Interleukin-8 (IL8), CXCL8 (gene 3576)
The assay can be described thus: BSK_CASM3C_IL8: BioMAP Diversity Plus: CASM3C Assay for Interleukin-8 (IL8) Biomarker Activity (AID 2283042).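 Also: IL-8 protein level quantified by ELISA.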 To be noted: primary human coronary artery smooth muscle cells; actives raise or lower the signal.

Read-out in assay [5]: Human Leukocyte Antigen - DR isotype (HLADR), HLA-DRA (gene 3122)
Kind of assay: BSK_CASM3C_HLADR: BioMAP Diversity Plus: CASM3C Assay for Human Leukocyte Antigen - DR isotype (HLADR) Biomarker Activity (AID 2283043).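 Also: cell-surface HLA-DR protein level quantified by ELISA.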 Conditions: primary human coronary artery smooth muscle cells; actives raise or lower the signal.

Read-out in assay [6]: Macrophage colony-stimulating factor (MCSF), CSF1 (gene 1435)
The assay can be described thus: BSK_CASM3C_MCSF: BioMAP Diversity Plus: CASM3C Assay for Macrophage colony-stimulating factor (MCSF) Biomarker Activity (AID 2283044).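 Also: M-CSF protein amount quantified by ELISA after 24 h exposure.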 Conditions: primary human coronary artery smooth muscle cells; actives raise or lower the signal.

Read-out in assay [7]: Low-density lipoprotein receptor (LDLR), LDLR (gene 3949)
The assay can be described thus: BSK_CASM3C_LDLR: BioMAP Diversity Plus: CASM3C Assay for Low-density lipoprotein receptor (LDLR) Biomarker Activity (AID 2283045).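 Also: LDLR protein level on the cell surface quantified by ELISA.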 Conditions: primary human coronary artery smooth muscle cells; actives raise or lower the signal.

Read-out in assay [8]: Monocyte Chemoattractant Protein-1 (MCP1), CCL2 (gene 6347)
Kind of assay: BSK_CASM3C_MCP1: BioMAP Diversity Plus: CASM3C Assay for Monocyte Chemoattractant Protein-1 (MCP1) Biomarker Activity (AID 2283046).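 Also: MCP-1 level quantified by ELISA 24 h after dosing.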 Conditions: primary human coronary artery smooth muscle cells; actives raise or lower the signal.

Assay [9] can be described thus: BSK_CASM3C_Proliferation: Cell Proliferation Assessment in the BioMAP Diversity Plus: CASM3C Assay (AID 2283047).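 Also: sulforhodamine B total protein stain as relative cell number at 560 nm; sub-confluent cells exposed 48 h before staining; fitted both ways against DMSO so gain or loss of cell number.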 Conditions: primary human coronary artery smooth muscle cells.
Read-out in assay [10]: Monokine induced gamma interferon (MIG), CXCL9 (gene 4283)
Kind of assay: BSK_CASM3C_MIG: BioMAP Diversity Plus: CASM3C Assay for Monokine induced gamma interferon (MIG) Biomarker Activity (AID 2283048).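 Also: MIG protein level measured by ELISA.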 To be noted: primary human coronary artery smooth muscle cells; actives raise or lower the signal.

Read-out in assay [11]: serum amyloid A (SAA), SAA1 (gene 6288)
Kind of assay: BSK_CASM3C_SAA: BioMAP Diversity Plus: CASM3C Assay for serum amyloid A (SAA) Biomarker Activity (AID 2283049).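 Also: SAA protein level quantified by ELISA.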 To be noted: primary human coronary artery smooth muscle cells; actives raise or lower the signal.

A short description of assay [12]: BSK_CASM3C_SRB: Viability Assessment in the BioMAP Diversity Plus: CASM3C Assay (AID 2283050).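 Also: cells exposed to compound for 24 h.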 To be noted: primary human coronary artery smooth muscle cells.
Read-out in assay [13]: Thrombomodulin, THBD (gene 7056)
The assay can be described thus: BSK_CASM3C_Thrombomodulin: BioMAP Diversity Plus: CASM3C Assay for Thrombomodulin Biomarker Activity (AID 2283051).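 Also: thrombomodulin protein level measured by ELISA 24 h after dosing.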 Conditions: primary human coronary artery smooth muscle cells; actives raise or lower the signal.

Read-out in assay [14]: Tissue Factor, F3 (gene 2152)
The assay can be described thus: BSK_CASM3C_TissueFactor: BioMAP Diversity Plus: CASM3C Assay for Tissue Factor Biomarker Activity (AID 2283052).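 Also: cell surface tissue factor protein level read by ELISA.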 To be noted: primary human coronary artery smooth muscle cells; actives raise or lower the signal.

Read-out in assay [15]: Interferon-gamma inducible Protein 10 (IP10), CXCL10 (gene 3627)
Kind of assay: BSK_hDFCGF_IP10: BioMAP Diversity Plus: hDFCGF Assay for Interferon-gamma inducible Protein 10 (IP10) Biomarker Activity (AID 2283053). To be noted: primary human foreskin fibroblasts; actives raise or lower the signal. In outline: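 ELISA read-out of IP-10 (CXCL10) from primary human skin fibroblasts, 24 h after compound addition. Gain or loss of signal versus DMSO baseline, bidirectional curve fitting.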

Read-out in assay [16]: Urokinase-type plasminogen activator receptor (uPAR), PLAUR (gene 5329)
The assay can be described thus: BSK_CASM3C_uPAR: BioMAP Diversity Plus: CASM3C Assay for Urokinase-type plasminogen activator receptor (uPAR) Biomarker Activity (AID 2283054).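 Also: cell-surface uPAR protein level quantified by ELISA.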 To be noted: primary human coronary artery smooth muscle cells; actives raise or lower the signal.

Read-out in assay [17]: Vascular cell adhesion molecule 1 (VCAM1), VCAM1 (gene 7412)
Kind of assay: BSK_CASM3C_VCAM1: BioMAP Diversity Plus: CASM3C Assay for Vascular cell adhesion molecule 1 (VCAM1) Biomarker Activity (AID 2283055).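 Also: VCAM-1 protein level quantified by ELISA on the cells.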 To be noted: primary human coronary artery smooth muscle cells; actives raise or lower the signal.

Read-out in assay [18]: Epidermal growth factor receptor (EGFR), EGFR (gene 1956)
Kind of assay: BSK_hDFCGF_EGFR: BioMAP Diversity Plus: hDFCGF Assay for Epidermal growth factor receptor (EGFR) Biomarker Activity (AID 2283057). Conditions: primary human foreskin fibroblasts; actives raise or lower the signal. In a few lines:
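ELISA readout of EGFR on human dermal fibroblasts (primary foreskin cells), 24 h post-dosing; bidirectional curve fit vs DMSO baseline, gain or loss of signal scored.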

Read-out in assay [19]: Interleukin-8 (IL8), CXCL8 (gene 3576)
Kind of assay: BSK_hDFCGF_IL8: BioMAP Diversity Plus: hDFCGF Assay for Interleukin-8 (IL8) Biomarker Activity (AID 2283058). To be noted: primary human foreskin fibroblasts; actives raise or lower the signal. In a few lines:
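Primary human foreskin fibroblasts (hDFCGF system) dosed with chemical; IL-8 measured by ELISA 24 hours later. Bidirectional curve fitting relative to DMSO baseline; cytotoxicity tracked in parallel cultures by SRB total protein staining.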

Activity calls are given as the source filed them. The calls were made as follows: active = hit-call score of the fitted dose curve at least 0.9, where 1 is the maximum; inactive = score below 0.9.

Usually AC50 stands for the concentration at which the activity in the assay is half-maximal. For the compound `CSC(=O)c1c(C(F)F)nc(C(F)(F)F)c(C(=O)SC)c1CC(C)C`, the result in assay [1], in [3], in [4], in assay [5], in assay [6] and in assay [7] was inactive. Moreover, the outcome in [8], in assay [9], in [10], in [11], in [12] and in [14] was inactive. The outcome in assay [16], in assay [17], in assay [18] and in assay [19] was inactive. In addition, the half-maximal activity concentration (AC50) is 3.97 µM (active) in assay [2], 20 µM (active) in [13] and 25.5 µM (active) in assay [15].

With `CCCN(CC)CC1COC2(CCC(C(C)(C)C)CC2)O1` (configuration not stated), the half-maximal activity concentration (AC50) in assay [1] was 1.77 µM (active); in assay [9] it was 7.08 µM (active); in [15], 1.98 µM (active). Further, the outcome in assay [2], in assay [3], in [4], in [5], in assay [6] and in assay [7] was inactive. For the same compound, the result in [8], in [10], in [11], in [12], in assay [13] and in assay [14] was inactive. For the same compound, the result in assay [16], in [17], in assay [18] and in [19] was inactive.

Regarding `CC(C)N1C(=O)c2ccccc2NS1(=O)=O`, the outcome in assay [1], in assay [2], in assay [3], in assay [4], in assay [5] and in [6] was inactive. The result in [7], in assay [9], in assay [10], in [11], in assay [12] and in assay [13] was inactive. The outcome in assay [14], in [16], in assay [17], in [18] and in [19] was inactive. The AC50 in assay [15] is 13.4 µM (active).

For `CO/N=C(/C1=NOCCO1)c1ccccc1Oc1ncnc(Oc2ccccc2Cl)c1F`, the result in [1], in assay [2], in [3], in [4], in assay [5] and in [6] was inactive. Moreover, the outcome in assay [8], in [10], in assay [11], in assay [12], in [13] and in assay [14] was inactive. The result in [15], in [16], in assay [17], in assay [18] and in assay [19] was inactive. Further, the AC50 in [7] was 13.5 µM (active); in assay [9] it was 12.9 µM (active).

With `Clc1cccc(C(Cl)(Cl)Cl)n1`, the result in assay [1], in assay [2], in assay [3], in assay [4], in assay [5] and in assay [6] was inactive. In addition, the result in assay [7], in assay [8], in [9], in assay [10], in assay [11] and in [12] was inactive. The result in assay [13], in [14], in assay [16], in assay [17], in assay [18] and in assay [19] was inactive. Further, the AC50 in assay [15] was 29.8 µM (active).

Take `Clc1nc(Cl)nc(Nc2ccccc2Cl)n1`: the concentration at half-maximal activity (AC50) in assay [1] is 0.293 µM (active); in assay [15] it was 32 µM (active). Besides, the outcome in assay [2], in assay [3], in [4], in assay [5], in assay [6] and in assay [7] was inactive. The result in assay [8], in [9], in [10], in [11], in assay [12] and in [13] was inactive. In addition, the result in assay [14], in [16], in [17], in assay [18] and in [19] was inactive.

As for `CCNC(=O)NC(=O)C(C#N)=NOC`, the result in assay [1], in assay [3], in [4], in assay [5], in [6] and in assay [7] was inactive. The result in [9], in assay [10], in assay [11], in [12], in assay [14] and in [15] was inactive. Besides, the result in assay [16], in assay [17], in assay [18] and in [19] was inactive. Also, the half-maximal activity concentration (AC50) was 6.13 µM (active) in assay [2], 1.98 µM (active) in assay [8] and 15.9 µM (active) in assay [13].

Source of the values: PubChem BioAssay (EPA / NIEHS).
